# Measured values published in PubChem BioAssay (Tox21).
# Where “and” joins values, the source holds several entries; their conditions need not be identical. Equal entries are not always repeated. Records with an inconclusive call do not appear. Calls of active or inactive are those of the source. Calls follow the shape of the dose curve; as a rule, active = well fitted cell-killing curve with a large enough effect in the repeat runs; inconclusive = weak or mixed curves; inactive = no such curve, though single readings can be large or run the other way.
# Experiment: qHTS assay to identify small molecule antagonists of the androgen receptor (AR) signaling pathway - cell viability counter screen (AID 743033; also: nearly all actives have a fitted effect of over 45% in size)
# Settings: AR-bla HEK293 viability, CellTiter-Glo luminescence, 16 h; series mostly up to 58.5 µM; activity change, negative = cytotoxicity: at the top concentration
# Excerpt: National Center for Advancing Translational Sciences [NCATS]
# NIH Chemical Genomics Center [NCGC]
# U.S. Environmental Protection Agency [EPA]
# National Institutes of Environmental Health Sciences [NIEHS]
# National Toxicology Program [NTP]
# U.S. Food and Drug Administration [FDA]
# Androgen receptor (AR), a nuclear hormone receptor, plays a critical role in AR-dependent prostate cancer and other androgen related diseases. Endocrine disrupting chemicals (EDCs) and their interactions with steroid hormone receptors like AR may cause disruption of normal endocrine function as well as interfere with metabolic homeostasis, reproduction, developmental and behavioral functions. To identify the compounds that inhibit AR signaling, GeneBLAzer AR-UAS-bla-GripTite cell line (Invitrogen, Carlsbad, CA, USA) containing a beta-lactamase reporter gene under control of an Upstream Activator Sequence (UAS) stably integrated into HEK293 cells was used to screen the Tox21 10K compound library. The cytotoxicity of the Tox21 compound library against the AR-bla cell line was tested in parallel by measuring the cell viability using CellTiter-Glo assay in the same wells.
# Tox21 Assay Protocol Summary:
# AR-bla cells were dispensed at 2,000 cells/5 uL of assay medium per well into black wall/clear-bottom 1536-well plates using a Multidrop Combi (ThermoFisher Scientific, Waltham, MA) dispenser. After the assay plates were incubated at a 37C and 5% CO2 for 4 hr, 23 nL of compounds dissolved in DMSO, positive controls or DMSO only was transferred to the assay plate by a Pintool station (Kalypsys, San Diego, CA), followed by addition of 1 uL of agonist (R1881) in culture medium using a Bioraptr Flying Reagent Dispenser (FRD) workstation (Beckman Coulter, Indianapolis, IN, USA). The plates were incubated at a 37C and 5% CO2 for 16 h. After 1 uL of LiveBLAzerTM B/G FRET substrate was added using a Bioraptr FRD, the plates were incubated at room temperature for 2 h and fluorescence intensity was measured by an Envision plate reader (PerkinElmer, Shelton, CT). For cell viability readout that measures cytotoxicity, 4 ul/well of CellTiter-Glo reagent was added into the assay plates using a Bioraptr FRD. After 30 min incubation at room temperature, the luminescence intensity in the plates was measured using a ViewLux (PerkinElmer) plate reader.
# % is scaled to controls: 0 for no effect and ±100 for the full control effect; potency is read from the fitted curve at half-maximal effect.
SMILES,Potency,"activity change, negative = cytotoxicity"
CNC(C)C(O)c1ccc(O)cc1 (stereo not given),inactive,–
O=c1ccc2cc(O[C@@H]3O[C@H](CO)[C@@H](O)[C@H](O)[C@H]3O)c(O)cc2o1,–,2.73% [at 27 µM] (inactive)
O=P(O)(O)C(Cl)(Cl)P(=O)(O)O,–,5.77% (inactive)
CCOC(=O)C(O)(c1ccc(Cl)cc1)c1ccc(Cl)cc1,7.84 µM (active),–
c1ccc(C2(N3CCCC3)CCCCC2)cc1,–,-16.3% (inactive)
CCCCCc1cc(O)c2c(c1)OC(C)(C)c1ccc(C)cc1-2,–,-28.2% (inactive)
COc1cc(C[C@H](C)N)c(OC)cc1C,–,1.68% [at 78.9 µM] (inactive)
CC(Cc1ccccc1)NC=O (stereo not given),–,-5.45% (inactive)
CC1(C)[C@H](C=C(Cl)Cl)[C@H]1C(=O)OCc1c(F)c(F)cc(F)c1F,–,-3.78% (inactive)
CC(=O)OC1CN2CCC1CC2 (stereo not given),–,5.86% (inactive)
COC(COC(N)=O)C1=C(N2CC2)C(=O)C(C)=C(N2CC2)C1=O (stereo not given),–,-8.68% (inactive)
CNC(=O)Oc1ccccc1C(=O)Nc1ccccc1,–,-23.2% (inactive)
[S]=[Sb](=[S])[S][Sb](=[S])=[S],–,-5.07% (inactive)
CN1CSC(=S)N(C)C1,5.47 µM (active) and 3.46 µM (active),–
NCC[C@H](O)C(=O)N[C@@H]1C[C@H](N)[C@@H](O[C@H]2O[C@H](CN)[C@@H](O)[C@H](O)[C@H]2N)[C@H](O[C@@H]2O[C@H](CO)[C@@H](O)[C@H]2O)[C@H]1O,–,-5.17% [at 27 µM] (inactive)
O=C1CCCCC1CN1CCCCC1 (stereo not given),–,3.33% (inactive)
O=P1(N(CCCl)CCCl)NC(OO)CCO1 (stereo not given),–,2.51% (inactive)
O=C1C[C@@H]2OCC=C3CN4CC[C@]56c7ccccc7N1[C@H]5[C@H]2[C@H]3C[C@H]46 (tested in a mixture with another compound),inactive,–
[2H]C([2H])([2H])[C@H](N)Cc1ccccc1,–,5.89% (inactive)
CCC1(CC)C(=O)NC(=O)N(C)C1=O,–,1.98% (inactive)

SMILES,Potency,"activity change, negative = cytotoxicity"
CCCC(C)(COC(N)=O)COC(=O)NC1CC1 (stereo not given),–,-11.1% (inactive)
CC(=O)OO,–,8.86% (inactive)
CCC1(c2ccccc2)C(=O)NC(=O)N(C)C1=O (stereo not given),–,6.71% (inactive)
Nc1ccc([N+](=O)[O-])cc1,54.9 µM (active),–
O=C(OCCN1CCCCC1)C(O)(c1ccccc1)c1ccccc1,–,6.36% (inactive)
O=C1C=C2C=C[C@@H]3C[C@@]2(O1)[C@H]1CCCCN31,–,-24.8% (inactive)
NC1=NC(=O)N2CC12 (stereo not given),–,-1.96% (inactive)
CCON=O,–,-0.0735% (inactive)
N#CC1(N2CCCCC2)CCCCC1,–,-2.19% (inactive)
C[C@@H](Cc1ccccc1)N(C)C,–,0.901% (inactive)
O=[N+]([O-])c1c(Cl)c(Cl)cc(Cl)c1Cl,–,-28.5% (inactive)
C=CCC1([C@@H](C)CCC)C(=O)NC(=O)NC1=O,–,-12.6% (inactive)
CC1(C)S[C@@H]2[C@H](N)C(=O)N2[C@H]1C(=O)O,–,-19% [at 27 µM] (inactive)
C=CC[C@]1(O)CC[C@H]2[C@@H]3CCC4=CCCC[C@@H]4[C@H]3CC[C@@]21C,–,3.99% (inactive)
CCCCCc1cc(O)c2c(c1)OC(C)(C)[C@@H]1CCC(C)=C[C@@H]21,–,-0.108% (inactive)
C[N+]1([O-])[C@@H]2CC[C@H]1CC(OC(=O)C(CO)c1ccccc1)C2 (stereo not given in full),inactive,–
CCCCNC(C)(C)[P+](=O)O,–,-1.41% (inactive)
CC(=O)OCC(=O)[C@H]1CC[C@H]2[C@@H]3CC[C@H]4C[C@H](O)CC[C@]4(C)[C@H]3C(=O)C[C@]12C,–,-0.777% [at 27 µM] (inactive)
CC(=O)O[C@H]1C[C@H](O[C@H]2[C@@H](O)C[C@H](O[C@H]3[C@@H](O)C[C@H](O[C@H]4CC[C@@]5(C)[C@H](CC[C@@H]6[C@@H]5C[C@@H](O)[C@]5(C)[C@@H](C7=CC(=O)OC7)CC[C@]65O)C4)O[C@@H]3C)O[C@@H]2C)O[C@H](C)[C@H]1O[C@@H]1O[C@H](CO)[C@@H](O)[C@H](O)[C@H]1O,0.0756 µM (active),–
CN[C@@H](C)Cc1ccccc1,–,-5.28% (inactive)
